Source: PubChem BioAssay AID1159580 (chemical genetic matrix, 2015)
Values joined by “and” are separate entries in the source; they are usually repeats but may differ in a detail not shown here. Identical values can stand only once. Screen size: about 5,500 compounds; about 2,000 (36%) were called active. About 18% were inconclusive and are not listed. Cut-off read from the data, not from the text of the source: active = normalized growth mostly below about 0.91 (no sharp cut-off); inconclusive = no clear call, values can overlap the other calls; inactive = mostly above about 0.92. The list shows a part of the results.

Test: chemical genetic growth profiling, strain panel (AID 1159580);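 note: tested at 20 µM; growth read once vehicle control cultures reached saturation at 30 °C; 1 = growth at the plate median or of vehicle wells; lower values mean less growth of the strain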
Conditions: growth OD

Measured: normalized growth

COc1cc(OC)c2c(c1)OC(c1ccccc1)CC2=O (stereo unspecified)
inactive: S. cerevisiae deletion strains, locus YBR021W, strain FUR4, hits give low values 0.99 | S. cerevisiae deletion strains, locus YBR229C, strain ROT2, hits give low values 0.986 | S. cerevisiae deletion strains, locus YCL029C, strain bik1, hits give low values 1.03 | S. cerevisiae deletion strains, locus YDL035C, strain GPR1, hits give low values 0.988 | S. cerevisiae deletion strains, locus YDL074C, strain BRE1, hits give low values 0.994 | S. cerevisiae deletion strains, locus YDL101C, strain DUN1, hits give low values 0.989 | S. cerevisiae deletion strains, locus YDL185W, strain tfp1, hits give low values 1.01 | S. cerevisiae deletion strains, locus YDL192W, strain arf1, hits give low values 0.979 | S. cerevisiae deletion strains, locus YDR101C, strain arx1, hits give low values 1.02 | S. cerevisiae deletion strains, locus YDR150W, strain NUM1, hits give low values 0.983 | S. cerevisiae deletion strains, locus YDR162C, strain NBP2, hits give low values 0.987 | S. cerevisiae deletion strains, locus YDR318W, strain mcm21, hits give low values 0.988 | S. cerevisiae deletion strains, locus YDR388W, hits give low values 0.999 | S. cerevisiae deletion strains, locus YDR502C, strain sam2, hits give low values 1 | S. cerevisiae deletion strains, locus YEL061C, strain CIN8, hits give low values 0.984 | S. cerevisiae deletion strains, locus YER110C, hits give low values 1.01 | S. cerevisiae deletion strains, locus YER155C, strain BEM2, hits give low values 0.996 | S. cerevisiae deletion strains, locus YER167W, strain BCK2, hits give low values 0.994 | S. cerevisiae deletion strains, locus YGL078C, strain dbp3, hits give low values 1.01 | S. cerevisiae deletion strains, locus YGL086W, strain mad1, hits give low values 1 | S. cerevisiae deletion strains, locus YGL248W, strain PDE1, hits give low values 0.987 | S. cerevisiae deletion strains, locus YGR135W, strain pre9, hits give low values 0.977 | S. cerevisiae deletion strains, locus YGR252W, strain gcn5, hits give low values 1.01 | S. cerevisiae deletion strains, locus YHR030C, strain SLT2, hits give low values 0.987 and 0.965 | S. cerevisiae deletion strains, locus YHR079C, strain IRE1 (second series), hits give low values 1.01 | S. cerevisiae deletion strains, locus YHR079C, strain IRE1, hits give low values 0.963 | S. cerevisiae deletion strains, locus YHR094C, strain hxt1, hits give low values 1.01 | S. cerevisiae deletion strains, locus YHR129C, strain ARP1, hits give low values 0.986 | S. cerevisiae deletion strains, locus YHR200W, strain rpn10, hits give low values 0.997 | S. cerevisiae deletion strains, locus YIL066C, strain RNR3, hits give low values 0.983 | S. cerevisiae deletion strains, locus YIL073C, strain SPO22, hits give low values 1.03 | S. cerevisiae deletion strains, locus YIL125W, strain kgd1, hits give low values 1.01 | S. cerevisiae deletion strains, locus YIR030C, strain dcg1, hits give low values 1 | S. cerevisiae deletion strains, locus YJL095W, strain BCK1, hits give low values 0.932 and 0.982 | S. cerevisiae deletion strains, locus YJL134W, strain LCB3, hits give low values 0.985 | S. cerevisiae deletion strains, locus YJL168C, strain set2, hits give low values 1 | S. cerevisiae deletion strains, locus YJL187C, strain SWE1 (second series), hits give low values 0.994 | S. cerevisiae deletion strains, locus YJR043C, strain POL32, hits give low values 1 | S. cerevisiae deletion strains, locus YJR066W, strain TOR1, hits give low values 0.93 | S. cerevisiae deletion strains, locus YJR075W, strain HOC1, hits give low values 0.992 | S. cerevisiae deletion strains, locus YKL009W, strain mrt4, hits give low values 0.996 | S. cerevisiae deletion strains, locus YKL068W, hits give low values 0.994 | S. cerevisiae deletion strains, locus YKL085W, strain MDH1 (second series), hits give low values 0.991 | S. cerevisiae deletion strains, locus YKL085W, strain MDH1, hits give low values 0.991 | S. cerevisiae deletion strains, locus YKL190W, strain CNB1, hits give low values 0.984 | S. cerevisiae deletion strains, locus YKR001C, strain vps1, hits give low values 0.951 | S. cerevisiae deletion strains, locus YLR039C, strain RIC1, hits give low values 0.842 | S. cerevisiae deletion strains, locus YLR058C, strain SHM2, hits give low values 0.987 | S. cerevisiae deletion strains, locus YLR102C, strain apc9, hits give low values 1 | S. cerevisiae deletion strains, locus YLR113W, strain HOG1, hits give low values 1 | S. cerevisiae deletion strains, locus YLR262C, strain YPT6, hits give low values 0.836 | S. cerevisiae deletion strains, locus YLR268W, strain sec22, hits give low values 1.01 | S. cerevisiae deletion strains, locus YLR330W, strain CHS5, hits give low values 0.98 | S. cerevisiae deletion strains, locus YLR342W, strain FKS1 (second series), hits give low values 0.959 | S. cerevisiae deletion strains, locus YLR371W, strain rom2, hits give low values 1.02 | S. cerevisiae deletion strains, locus YLR418C, strain cdc73, hits give low values 1.03 | S. cerevisiae deletion strains, locus YML016C, strain PPZ1, hits give low values 0.983 | S. cerevisiae deletion strains, locus YML032C, strain rad52, hits give low values 1.02 | S. cerevisiae deletion strains, locus YML124C, strain tub3, hits give low values 1 | S. cerevisiae deletion strains, locus YMR078C, strain ctf18, hits give low values 1 | S. cerevisiae deletion strains, locus YMR223W, strain ubp8, hits give low values 0.983 | S. cerevisiae deletion strains, locus YMR307W, strain GAS1, hits give low values 0.902 | S. cerevisiae deletion strains, locus YNL067W, strain RPL9B, hits give low values 0.993 | S. cerevisiae deletion strains, locus YNL128W, strain TEP1, hits give low values 1.01 | S. cerevisiae deletion strains, locus YNL153C, strain GIM3, hits give low values 1 | S. cerevisiae deletion strains, locus YNL183C, strain NPR1, hits give low values 0.915 | S. cerevisiae deletion strains, locus YNL233W, strain BNI4, hits give low values 0.97 | S. cerevisiae deletion strains, locus YNL250W, strain rad50, hits give low values 1.03 | S. cerevisiae deletion strains, locus YNL271C, strain bni1, hits give low values 1 | S. cerevisiae deletion strains, locus YNL298W, strain CLA4, hits give low values 1.03 | S. cerevisiae deletion strains, locus YNL307C, strain MCK1, hits give low values 1 | S. cerevisiae deletion strains, locus YNR052C, strain pop2, hits give low values 0.989 | S. cerevisiae deletion strains, locus YOL006C, strain TOP1, hits give low values 0.848 | S. cerevisiae deletion strains, locus YOL012C, strain htz1 1.5 | S. cerevisiae deletion strains, locus YOL147C, strain pex11, hits give low values 1.01 | S. cerevisiae deletion strains, locus YOR061W, strain CKA2, hits give low values 0.983 | S. cerevisiae deletion strains, locus YOR069W, strain VPS5, hits give low values 0.984 | S. cerevisiae deletion strains, locus YOR136W, strain idh2, hits give low values 1.01 | S. cerevisiae deletion strains, locus YOR144C, strain elg1, hits give low values 1.01 | S. cerevisiae deletion strains, locus YOR184W, strain ser1, hits give low values 0.955 | S. cerevisiae deletion strains, locus YOR231W, strain MKK1, hits give low values 0.951 | S. cerevisiae deletion strains, locus YOR316C, strain cot1, hits give low values 1.01 | S. cerevisiae deletion strains, locus YPL055C, strain LGE1, hits give low values 1.01 | S. cerevisiae deletion strains, locus YPL241C, strain CIN2, hits give low values 0.978 | S. cerevisiae deletion strains, locus YPL256C, strain CLN2, hits give low values 0.972 | S. cerevisiae deletion strains, locus YPR119W, strain clb2, hits give low values 1.01 | S. cerevisiae deletion strains, locus YPR141C, strain kar3, hits give low values 1.01 | S. cerevisiae deletion strains, locus YPR163C, strain tif3, hits give low values 1.03 | S. cerevisiae deletion strains, locus YPR167C, strain met16, hits give low values 1 | S. cerevisiae deletion strains, strain wtn01, hits give low values 1.01 | S. cerevisiae strains, strain wild type, hits give low values 0.987
